In PubChem BioAssay:
Values joined by “and” are separate entries in the source; they are usually repeats but may differ in a detail not shown here. Equal entries are not always repeated. Active and inactive are the calls of the source.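 Rule for the calls, unless noted: active = inhibition at or above 50% relative to wild type and mutant plate controls; inactive = inhibition below 50%.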

Legend:
[1] = inhibitors of TNFa-induced NFkB p65 translocation, primary screen, imaging, HUVEC, MLSMR starter and 10KST1 sets (AID 438;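 active = inhibition above 20% together with a positive visual image hit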;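 note: compound added about 3h40 before a 20 min TNFalpha stimulation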;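 for inhibition: signal is the nuclear over cytoplasmic p65 intensity ratio per well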); settings: HUVEC TNFa-induced p65 nuclear translocation; cell count: measured here: nuclei count (cytotoxicity indicator), at 2.08 µM; inhibition: at 2 µM, stronger effect = higher value, 0% TNFa-plus-vehicle, 100% no-TNFa wells
[2] = inhibitors of mutant huntingtin aggregation, primary screen, imaging, exon1htt(103Q)mCFP cells, high-content imaging (AID 483;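 active = visual image review flags a hit and inhibition of aggregation exceeds 20%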;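 note: compound exposure lasted 3 days before fixation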;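 for nuclei count: percent of the per-plate median nuclei count of sample wells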); settings: exon1htt(103Q)mCFP cell line, aggregate imaging, at 2 µM; inhibition of aggregation: stronger effect = higher value; nuclei count: measured here: cell count, toxicity
[3] = inhibitors of E-selectin induction by TNFa, primary screen, imaging, HUVEC, immunofluorescence, MLSMR starter and 10KST1 sets (AID 487;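 active = visually confirmed hit in the image check and inhibition above 20%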;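 for inhibition: signal is fraction of cell area covered by stained E-selectin grains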;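 for nuclei count: 100% = median nuclei count of all wells on the same plate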); settings: HUVEC TNFalpha-induced E-selectin immunofluorescence imaging, at 2 µM; inhibition: stronger effect = higher value; nuclei count: measured here: cell number, toxicity
[4] = DUSP6 inhibitors restoring Erk phosphorylation by chemical complementation, primary imaging in DUSP6-transfected HeLa (AID 609;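 active = compounds giving at least 50% inhibition in the cell-based MKP-3 phosphatase rescue imaging test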;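 for inhibition: phospho-Erk level distribution per well compared with pooled transfected vehicle control wells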); settings: HeLa MKP-3 transfected, phospho-Erk imaging KS statistic, at 10 µM, cells stimulated with TPA for 15 min
[5] = target: Dual specificity protein phosphatase 6 (Homo sapiens) (UniProt Q16828); test: as above; settings: HeLa MKP-3 transfected, phospho-Erk imaging KS statistic; at 10 µM; stronger effect = higher value; cells stimulated with TPA for 15 min
Sequence of Dual specificity protein phosphatase 6 (Homo sapiens) (Q16828 whole entry, looked up): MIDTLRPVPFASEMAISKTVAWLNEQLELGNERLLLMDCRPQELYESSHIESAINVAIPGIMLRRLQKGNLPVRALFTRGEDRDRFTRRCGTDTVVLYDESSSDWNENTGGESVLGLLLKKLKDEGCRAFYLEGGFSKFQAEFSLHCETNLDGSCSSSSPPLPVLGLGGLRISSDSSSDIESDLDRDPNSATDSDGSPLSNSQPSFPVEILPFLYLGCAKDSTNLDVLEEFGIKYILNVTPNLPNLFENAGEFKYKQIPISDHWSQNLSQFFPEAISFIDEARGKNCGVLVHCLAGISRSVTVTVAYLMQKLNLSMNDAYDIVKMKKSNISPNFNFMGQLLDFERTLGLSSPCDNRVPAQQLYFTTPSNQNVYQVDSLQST

[6] = target: Voltage-gated potassium channel subunit beta-2 (Rattus norvegicus) (UniProt P62483); test: KvBeta enzyme negative modulators, primary screen, biochemical, NADPH fluorescence (AID 622;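 active = fluorescence slope higher than the sample average by over 3 SD, cut at about -0.22 in these data, passing the limit was not always enough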;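 note: slope of raw intensity against log time taken from 70 to 1610 s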); settings: recombinant KvBeta, 4-cyanobenzaldehyde reduction, at 10 µM, stronger effect = higher value
Sequence of Voltage-gated potassium channel subunit beta-2 (Rattus norvegicus) (P62483 whole entry, looked up): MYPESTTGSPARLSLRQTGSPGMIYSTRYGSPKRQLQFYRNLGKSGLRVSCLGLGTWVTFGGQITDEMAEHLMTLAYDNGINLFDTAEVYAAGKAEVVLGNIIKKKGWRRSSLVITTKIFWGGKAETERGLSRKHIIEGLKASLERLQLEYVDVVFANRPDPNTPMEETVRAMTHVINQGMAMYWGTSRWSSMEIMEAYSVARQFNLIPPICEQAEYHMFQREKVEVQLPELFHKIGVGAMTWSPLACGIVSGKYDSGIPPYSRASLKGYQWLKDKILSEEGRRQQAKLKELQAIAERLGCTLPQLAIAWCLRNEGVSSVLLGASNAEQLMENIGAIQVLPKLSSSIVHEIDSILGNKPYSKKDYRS

[7] = target: Voltage-gated potassium channel subunit beta-2 (Rattus norvegicus) (UniProt P62483); test: KvBeta positive modulators, primary screen, biochemical, NADPH fluorescence (AID 623;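 active = NADPH fluorescence slope more negative than the mean of all samples by about 3 SD, 99.7% confidence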;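 note: fluorescence intensity change per second fitted from 20 to 320 s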); settings: Recombinant KvBeta, NADPH fluorescence decrease slope, 10 min; at 10 µM; stronger effect = lower value
[8] = target: Alpha-2C adrenergic receptor (Homo sapiens) (UniProt P18825); test: modulators of alpha2C/GIRK thallium flux, primary screen, cell-based, HEK293 alpha2C/GIRK1/2 (AID 624;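 active = fluorescence slope after compound addition differing from the mean of all screened samples at 99.7% confidence, in either direction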;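 note: slope of fluorescence ratio to pre-addition baseline per second over 15 to 24 s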); settings: thallium flux BTC fluorescence, at 10 µM, actives lie on both sides
Sequence of Alpha-2C adrenergic receptor (Homo sapiens) (P18825 whole entry, looked up): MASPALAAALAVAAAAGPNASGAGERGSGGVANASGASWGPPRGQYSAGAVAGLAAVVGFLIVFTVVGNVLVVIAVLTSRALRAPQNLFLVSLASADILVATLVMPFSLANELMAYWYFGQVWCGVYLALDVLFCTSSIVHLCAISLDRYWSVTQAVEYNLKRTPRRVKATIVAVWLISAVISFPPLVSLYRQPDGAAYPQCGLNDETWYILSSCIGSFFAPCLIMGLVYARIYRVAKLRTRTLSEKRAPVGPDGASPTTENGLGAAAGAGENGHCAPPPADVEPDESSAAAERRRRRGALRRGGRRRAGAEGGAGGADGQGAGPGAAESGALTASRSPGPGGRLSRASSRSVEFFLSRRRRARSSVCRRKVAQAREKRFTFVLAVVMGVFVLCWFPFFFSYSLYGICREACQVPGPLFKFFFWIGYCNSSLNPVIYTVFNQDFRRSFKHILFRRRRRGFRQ

[9] = inhibitors of larval lipid processing in zebrafish, primary screen, whole organism, PED6 fluorescence, gall bladder and intestine (AID 686;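 active = a full or partial loss of lipid-probe fluorescence in the fish gall bladder, intestine or both, judged by eye; inactive = no fluorescence loss, or compound toxic to the fish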;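 note: larvae 5 to 7 days old with five fish per well; signal comes from phospholipase A2 cleavage of quenched PED6 carried via bile; overnight exposure to compound and PED6 before scoring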); settings: Zebrafish larvae PED6 lipid processing, fluorescence scoring; screened at 20 µM (by protocol)
[10] = inhibitors of Chlamydomonas gravitaxis, primary screen, whole organism, Chlamydomonas reinhardtii, WT vs cilia-less mutant, absorbance, 96-well (AID 463189); settings: OD600 absorbance, 2 days, at 10 µM, stronger effect = higher value;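 note: 0% = wild type cc124 cells in DMSO and 100% = ciliumless bld1 mutant cells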
[11] = inhibitors of Sendai virus-induced IRF3 signaling, primary screen, TLR/RLR signaling modifier project, cell-based, Sendai virus stimulus, luciferase, 10K MLSCN set (AID 602276;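 active = inhibition at or above 50% at 10 µM; inactive = inhibition below 50%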;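 note: firefly luciferase from ISG56 promoter only with Renilla not read in this screen; 0% = Sendai virus plus DMSO and 100% = medium plus DMSO without virus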); settings: HEK293 RL24 IRF3 luciferase reporter, at 10 µM, stronger effect = higher value
[12] = inhibitors of poly I:C-induced TLR3 signaling, primary screen, cell-based, poly I:C stimulus, luciferase, 10K MLSCN set (AID 602277;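 active = inhibition of the reporter signal at or above 50%; inactive = inhibition below 50%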); settings: HEK293-TLR3 RL24 IRF3 luciferase reporter, at 10 µM, stronger effect = higher value
[13] = measured here: cell density z-score
[14] = measured here: nuclear c-Myc green intensity z-score
[15] = measured here: nuclear pErk red intensity z-score, stronger effect = higher value

| SMILES | cell count [1] | inhibition [1] | inhibition of aggregation [2] | nuclei count [2] [%] | inhibition [3] | nuclei count [3] [%] | z-score [4, 13] | z-score [4, 14] | z-score [4, 15] | inhibition [5] | fluorescence slope [6] | NADPH fluorescence slope [7] | slope [8] | outcome [9] | inhibition [10] | inhibition [11] | inhibition [12] |
| --- | --- | --- | --- | --- | --- | --- | --- | --- | --- | --- | --- | --- | --- | --- | --- | --- | --- |
| Cc1ccc(C)c(OCCCC(C)(C)C(=O)O)c1 | 624 | -1.4% (inactive) | 26.1% (inactive) | 107 | -52.3% (inactive) | 122 | 0.389 | 0.0218 | 0.246 | 7.39% (inactive) | -0.536 (inactive) | -3.5e-05 (inactive) | 0.00591 (inactive) | inactive | 36% (inactive) | 17.7% (inactive) | 39.7% (inactive) |
| CC1(C)O[C@@H]2C[C@H]3[C@@H]4C[C@H](F)C5=CC(=O)CC[C@]5(C)[C@H]4[C@@H](O)C[C@]3(C)[C@]2(C(=O)CO)O1 | 547 | -0.5% (inactive) | -27.2% (inactive) | 54.1 | 1.2% (inactive) | 102 | -0.857 | -0.0426 | 0.461 | -2.46% (inactive) | -0.476 (inactive) | -9e-05 (inactive) | 0.00483 (inactive) | inactive | 6.62% (inactive) | -7.22% (inactive) | 22% (inactive) |
| CCCCC[C@H](O)/C=C/[C@@H]1[C@@H](CCCCCCC(=O)O)[C@@H](O)C[C@H]1O | 594 | -7.7% (inactive) | 9% (inactive) | 106 | -80.7% (inactive) | 114 | -0.368 | 0.536 | -0.971 | 7.39% (inactive) | -0.458 (inactive) | -4e-05 (inactive) | 0.00481 (inactive) | inactive | -6.66% (inactive) | 11.4% (inactive) | 33.8% (inactive) |
| O=C(O)/C=C/c1ccc(O)c(O)c1 | 613 | 4% (inactive) | 8.3% (inactive) | 103 | -48.2% (inactive) | 116 | -0.618 | -0.142 | -0.455 | 10.2% (inactive) | -0.453 (inactive) | -6.6e-05 (inactive) | 0.00437 (inactive) | inactive | -2.7% (inactive) and 27.7% (inactive) | 8.79% (inactive) | 43.2% (inactive) |
| OC[C@H]1O[C@@H](n2cnc3c(Nc4ccccc4)ncnc32)[C@H](O)[C@@H]1O | 606 | -3.3% (inactive) | 17.1% (inactive) | 104 | -19.9% (inactive) | 107 | 1.07 | -1.93 | -0.432 | -0.828% (inactive) | -0.459 (inactive) | -4.6e-05 (inactive) | 0.00784 (inactive) | inactive | -14.4% (inactive) | -32.6% (inactive) | -55.1% (inactive) |
| N[C@@H](Cc1ccc(O)c(I)c1)C(=O)O | 525 | 0.1% (inactive) | 1.7% (inactive) | 92.3 | -11.6% (inactive) | 110 | -0.528 | -0.732 | -0.19 | -4.44% (inactive) | -0.463 (inactive) | 3e-05 (inactive) | 0.00503 (inactive) | inactive | 0.129% (inactive) and -19.2% (inactive) | 9.28% (inactive) | 24.3% (inactive) |
| Nc1ccc(S(=O)(=O)c2ccc(N)cc2)cc1 | 511 | -1.5% (inactive) | 0.3% (inactive) | 103 | -20.6% (inactive) | 106 | -0.829 | 0.112 | 0.308 | 16.8% (inactive) | -0.465 (inactive) | 3.3e-05 (inactive) | 0.00573 (inactive) | inactive | 8.87% (inactive) | -3.01% (inactive) | 11.3% (inactive) |
| CCOc1ccc(CSC(CC(=O)O)C(=O)O)cc1 (stereo not given) | 670 | -12.9% (inactive) | 18.1% (inactive) | 98.8 | -17.6% (inactive) | 137 | -0.325 | -0.101 | 1.94 | -6.86% (inactive) | -0.356 (inactive) | -2.7e-05 (inactive) | 0.00455 (inactive) | inactive | 2.66% (inactive) | 13.1% (inactive) | 29.3% (inactive) |
| CCCOc1ccc(N2C(=O)C3ON(c4ccccc4)C(c4ccc(O)c(OC)c4)C3C2=O)cc1 (stereo not given) | 413 | -5.2% (inactive) | 2.2% (inactive) | 110 | -53.3% (inactive) | 124 | 0.885 | -0.229 | -0.338 | 7.42% (inactive) | -0.41 (inactive) | -0.0001 (inactive) | 0.00809 (inactive) | inactive | -8.77% (inactive) | 16.5% (inactive) | 16.8% (inactive) |
| CN1CCC(=C2c3ccccc3C=Cc3ccccc32)CC1 | 599 | -6% (inactive) | -5.2% (inactive) | 104 | -80% (inactive) | 131 | 0.654 | 1.45 | -1.1 | 9.37% (inactive) | -0.438 (inactive) | -6.6e-05 (inactive) | 0.00408 (inactive) | inactive; toxic | 12% (inactive) and 38.6% (inactive) | 18.4% (inactive) | 46.7% (inactive) |
